Screening results as filed in PubChem BioAssay.
HCMV antiviral = human cytomegalovirus inhibition. HFF cells, HCMV-luciferase reporter, 72 h; active compounds read low. activity change, negative = inhibition, % at 57.5 µM. hit rate 4.5% among 410,000. AID 1259415; in the data active = activity change below about -60%; inconclusive = no clear call, values can overlap the other calls; inactive = above about -39%; also: % is scaled to controls: 0 for no effect and ±100 for the full control effect
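Human foreskin fibroblasts infected with luciferase-reporter HCMV at MOI 1 PFU/cell, compounds at two doses. Luciferase measured 72 h post infection; normalized to buffer-only basal and Salinomycin (10uM) controls.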
Shiga toxin inh = inhibitors of Shiga toxin in Vero cells; hit rate 9.2% among 290,000; inhibition, % at 38.7 µM; Vero cells, Shiga toxin protein synthesis inhibition reporter; AID 2315; in the data active = inhibition mostly above about 28%, no sharp cut-off; inactive = mostly below about 43%; also: 0% is about no effect
Pf growth 96h = P. falciparum growth inhibition at 96 hours; P. falciparum luciferase reporter growth, 96 h; Potency, µM (doses to about 28.7 µM), inactives show top-dose activity change, negative = inhibition, usual class: inhibitors; hit rate 6.9% among 320,000; also: potency is read from the fitted curve at half-maximal effect; % is scaled to controls: 0 for no effect and ±100 for the full control effect
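Two parasite generations (96 h, 37 C, 5% CO2) of compound exposure in infected erythrocytes (0.05% parasitemia, 2% hematocrit). Luciferase-reporter P. falciparum; decreased luminescence indicates inhibited growth, aimed at apicoplast-acting delayed death.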
Pf growth 48h = inhibits P. falciparum growth in the first generation, 48 h. P. falciparum luciferase growth in erythrocytes, 48 h. Potency, µM (titrated, usually from 28.7 µM), without a hit: at the top dose activity change, negative = inhibition, hits mostly inhibitors. hit rate 5.9% among 310,000. AID 504832; also: potency is read from the fitted curve at half-maximal effect; % is scaled to controls: 0 for no effect and ±100 for the full control effect
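Here the parasites carry a stable luciferase gene and grow inside erythrocytes in Albumax-based RPMI medium with compound for one erythrocytic cycle. Activity is scored as loss of luminescent signal.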
Cycloheximide cs = counter-screen hit for Shiga toxin inhibitors, cycloheximide | max response, % | hit rate 12% among 300,000 | cell reporter, cycloheximide protein synthesis inhibition counterscreen | AID 2314; in the data active = max response mostly above about 13%, no sharp cut-off; inactive = mostly below about 14%; also: read at 38.3 µM for the half of the compounds with a filed dose; 0% is about no effect
* = called active by the depositor; ? = inconclusive; . = no result given; + = active, no number. Shown are actives, neighbours in structure and some others; about 20% of the full set was active somewhere. Unless noted, calls follow the shape of the dose curve; as a rule, active = well fitted inhibition curve with a large enough effect; inconclusive = small, poorly fitted or top-dose-only effect, or another doubt; inactive = no such curve, though single readings can be large or run the other way.

SMILES | HCMV antiviral | Shiga toxin inh | Pf growth 96h | Pf growth 48h | Cycloheximide cs
COCCCNC(=O)CCn1c(=O)c2ccccc2n(CC(=O)NCCc2ccc(OC)c(OC)c2)c1=O | -33 | -14 | ? | ? | -2
CCOC(=O)C1=NNC(C(=O)c2ccccc2)C1c1ccc(Cl)cc1 (stereo not drawn) | -19 | 21 | 18% | -28% | -1
CCOc1ccccc1CNC(=O)CN1C(=O)C2CCCCN2c2ccc(C(=O)N(C)C)cc21 (stereo not drawn) | 12 | . | . | . | .
Clc1ccc(-c2nnc(C3CC3)o2)cc1 | 105 | 46 | 33% | 22% | 27
CCC(=O)Nc1nc2c(c(=O)[nH]1)CCCC2 | -22 | 14 | ? | -3% | -6
CCn1c(=O)cc(OCC(=O)N2CCCC2)c2ccccc21 | 5 | -6 | ? | . | -3
CCN(CC)S(=O)(=O)c1ccc2c(c1)nc(CCC(=O)Nc1ccc3c(c1)OCO3)n2C | ? | -2 | 9.3µM* | ? | 1
CSc1cccc(N2CC(C(=O)NCCC3=CCCCC3)CC2=O)c1 (stereo not drawn) | 0 | . | 0% | -14% | .
COC(=O)C(C)n1cnc2c(nnn2-c2ccccc2)c1=O (stereo not drawn) | . | 16 | 49% | 15% | -3
O=C(/C=C/c1ccco1)N1CCN(S(=O)(=O)c2ccccc2)CC1 | -5 | . | . | . | .
O=C(CCc1nnc(Cc2ccc3c(c2)OCO3)o1)NC(c1ccccn1)C(F)(F)F (stereo not drawn) | -5 | 28 | ? | ? | -2
CCOc1ccc(CCNC(=O)c2cccc(S(=O)(=O)N3CCCCC3)c2)cc1OCC | -7 | . | ? | 15µM* | .
COc1ccc(-n2nc(C(=O)N3CCCCC3C)c3c4ccccc4n(C)c3c2=O)cc1Cl (stereo not drawn) | 10 | . | . | . | .
CC1CN(Cc2c(O)ccc3c(=O)c(-c4ccccc4)coc23)CC(C)O1 (stereo not drawn) | ? | -1 | 39% | 23% | -6
Cc1cccc(C)c1Nc1c(-c2ccc(Cl)s2)nc2ncccn12 | 4 | . | . | . | .
O=C(Nc1ccc(S(=O)(=O)N2CCCCC2)cc1)c1ccc(CN2CCc3ccccc3C2)cc1 | -74* | -7 | 7.4µM* | ? | 2
O=C(CCc1nnc(-c2ccsc2)o1)NCc1ccccc1OC(F)(F)F | 50 | 9 | ? | 14% | 10*
CC(C)(C)[C@@H]1COC(=O)[C@H](Cc2ccc(F)cc2)C/C=C\C[C@@H](CC(=O)N(CCO)Cc2ccccc2)C(=O)N1 | -21 | . | . | . | .
COc1ccc(CCNC(=O)c2ccc(Cn3c(=O)c4ccccc4n(Cc4cccc(C)c4)c3=O)cc2)cc1OC | 4 | . | . | . | .
C=CCc1cccc(C=Nc2cc(Br)ccc2O)c1O | -28 | 22 | 12µM* | ? | 6
CCCn1c(CN(Cc2ccccc2)Cc2ccccc2)nc2c1c(=O)n(C)c(=O)n2C | . | 5 | 9.3µM* | ? | -1
CCN(CC(=O)Nc1c(F)cccc1F)C(=O)CCNC(=O)c1ccc([N+](=O)[O-])cc1 | -26 | . | -2% | -7% | .
Cc1ccc(S(=O)(=O)C2(C(=O)Nc3ccc(Br)cc3)CC2)cc1 | -19 | 46 | -29% | -11% | 32*
O=C(Nc1ccc(-c2nnc(-c3ccccc3)o2)cc1)C(F)(F)F | 46 | 73 | -6% | 160% | 49*
N/C(=N/OC(=O)c1cccc([N+](=O)[O-])c1)c1cccc([N+](=O)[O-])c1 | 39 | 25 | 24% | 31% | -6
SMILES | HCMV antiviral | Shiga toxin inh | Pf growth 96h | Pf growth 48h | Cycloheximide cs
CCn1cc(C(=O)NC2CCCCC2C)c(=O)c2ccc(C)nc21 (stereo not drawn) | 21 | -3 | 12µM* | 1% | -3
CCCS(=O)(=O)N1CC(=O)N(c2cccc(Cl)c2C)C(C)(C(=O)NC2CCCC2)C1 (stereo not drawn) | 0 | . | . | . | .
CCOC(=O)CCc1cc(F)c(S(=O)(=O)N2CCN(S(=O)(=O)c3ccc4c(c3)OCCO4)CC2)cc1F | . | -7 | . | . | -4
C#CCOCCOCCOCCNc1nc(N2CCN(C(=O)C([C@@H](C)O)n3cc([C@@H](N)CCCCN)nn3)CC2)nc(N2CCN(C(=O)[C@H](CCCCN)n3cc([C@@H](N)CC(N)=O)nn3)CC2)n1 (stereo partly drawn) | -14 | . | . | . | .
COc1ccc(CCNC(=O)c2cc(-c3cc(C)ccc3O)n[nH]2)cc1OC | -30 | -6 | ? | . | 4
CCCN1C(=O)/C(=C\c2ccncc2)SC1=Nc1ccccc1 | ? | -13 | ? | 12µM* | -7
COc1ccc2cc(CN(Cc3ccco3)Cc3nnnn3C3CCCCC3)c(=O)[nH]c2c1 | -84* | -9 | 8% | ? | 1
O=C(c1cc(-c2ccc(Br)cc2)on1)N1CCc2ccccc2C1 | 15 | 0 | 59% | 11% | 1
COc1cc(OC)cc(N2C(=O)CC(N3CCC(C(=O)N4CCCCC4)CC3)C2=O)c1 (stereo not drawn) | 58 | 13 | 15µM* | 0% | 1
O=[N+]([O-])c1ccc(Cl)c(/C=N/N2CCN(Cc3ccccc3Cl)CC2)c1 | 7 | -17 | 41% | -13% | -4
CCc1ccc(NC(=O)CSc2nccn2-c2ccc(OC)cc2)cc1 | -100* | . | . | . | .
O=C(OCC(=O)N1CCN(c2ccccc2)CC1)c1ccc2ncsc2c1 | 40 | 3 | 12µM* | . | 1
Cc1ccc2cc(CN(Cc3ccc(F)cc3)Cc3nnnn3C3CCCC3)c(=O)[nH]c2c1 | 25 | 15 | 51% | 3.7µM* | 12*
O=CN1CCN(C(=O)COc2ccc(Cl)cc2Br)CC1 | 56 | -7 | 7% | 32% | -3
Cc1nc2ncnn2c(N2CCC(C(=O)NC3CCCC3)CC2)c1Cc1ccccc1 | 0 | 7 | 45% | 15µM* | -3
COc1ccc(C(=O)Nc2nc3ccccc3[nH]2)cc1S(=O)(=O)N1CCCC1 | 13 | 75* | . | -27% | 19*
CCc1ccccc1N(C(=O)c1snc(C(N)=O)c1N)C(C(=O)NCC1CCCO1)c1ccc(C)o1 (stereo not drawn) | -22 | -4 | 9.3µM* | ? | -2
CCCn1c(CNc2ccc(Br)cc2)nc2ccccc21 | ? | 39 | 49% | . | 17*
O=C(NCc1cc(C(F)(F)F)ccc1Cl)c1cccc2c1C(=O)c1ccc(N3CCC(N4CCCCC4)CC3)cc1S2(=O)=O | -101* | . | . | . | .
COc1ccc(N2CCN(C(=O)c3ccc(-c4nc(COc5ccccc5)c(C)o4)cc3)CC2)cc1 | 19 | . | . | . | .
O=C(N/N=C/c1ccc(C(F)(F)F)cc1)c1ccc(O)cc1 | ? | 44* | 21% | 13% | 32*
C[n+]1cccc2c(Br)ccc([O-])c21 | 4 | -8 | 2.3µM* | ? | -1
COc1cccc(N2CCN(c3ncnc4c3cnn4-c3ccc(C)cc3C)CC2)c1 | -97* | 41 | 5.9µM* | . | 17*
Nc1c(Cl)cc(C2=NCCn3c2c2ccc([N+](=O)[O-])cc2[n+]3[O-])cc1Cl | ? | . | ? | 13µM* | .
CCCCCOc1ccccc1CN1C(=O)C(=O)c2cc(C)ccc21 | -93* | . | . | . | .
Cc1ccc(-c2csc(NC(=O)C3=NN(C4CCS(=O)(=O)C4)C(=O)CC3)n2)cc1 (stereo not drawn) | -12 | -4 | 11% | 64% | -1
COc1ccccc1N1CCN(C(=O)c2ccc3c(Cl)c4c(nc3c2)CCCC4)CC1 | . | -8 | 12µM* | -3% | -3
CCNc1nc(C)nc2c1cnn2C | 64 | . | . | . | .
O=[N+]([O-])c1ccc(-c2csc(NN=C3CCCC3)n2)cc1 | ? | -5 | ? | 0% | -2
